# High-throughput results deposited in PubChem by National Center for Advancing Translational Sciences (NCATS).
# The list is not random: actives were taken first. Their share in the collection is about 9.9%.
# Tau fluor cs = Counterscreen qHTS for Inhibitors of Tau Fibril Formation, Fluorescence Polarization; tau K18 P301L Alexa594 fluorescence, heparin fibrillization; Potency, µM (series often up to 57.7 µM); 280,000 tested, 0.93% active; note: nearly all actives have a fitted effect of over 55% in size
#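 Human K18 P301L tau (15 uM unlabeled plus 0.24 uM Alexa 594-labeled, final) in 100 mM sodium acetate pH 7 was mixed with compound and 20 uM heparin and incubated 6 hr at 37 C.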
# JMJD2E inh = qHTS Assay for Inhibitors of Human Jumonji Domain Containing 2E (JMJD2E); Lysine-specific demethylase 4E (Homo sapiens), B2RXH2; JMJD2E catalytic domain, FDH-coupled NADH fluorescence (FDH is formaldehyde dehydrogenase); Potency, µM (doses to about 57.1 µM), hits mostly inhibitors; 230,000 tested, 1.6% active; AID 2147, 2009; active = well fitted inhibition curve with a large enough effect, not every such curve was filed as active; inconclusive = small, poorly fitted or top-dose-only effect, or another doubt; inactive = no such curve, though single readings can be large or run the other way; note: nearly all actives have a fitted effect of over 50% in size
# Target sequence (B2RXH2 1-337 limits assumed): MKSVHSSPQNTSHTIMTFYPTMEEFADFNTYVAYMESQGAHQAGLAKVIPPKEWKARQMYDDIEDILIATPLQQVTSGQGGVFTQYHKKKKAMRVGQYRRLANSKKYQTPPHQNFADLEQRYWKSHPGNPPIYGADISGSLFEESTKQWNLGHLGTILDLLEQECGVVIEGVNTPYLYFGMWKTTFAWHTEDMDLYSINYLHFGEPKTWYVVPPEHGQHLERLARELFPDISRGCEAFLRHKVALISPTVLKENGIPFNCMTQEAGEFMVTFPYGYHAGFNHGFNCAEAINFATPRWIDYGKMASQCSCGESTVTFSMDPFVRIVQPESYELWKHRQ
# Tau fibril FP = qHTS for Inhibitors of Tau Fibril Formation, Fluorescence Polarization; Microtubule-associated protein tau (Homo sapiens), P10636; K18 P301L tau heparin fibrillization, Alexa594 FP, 6 h; Potency, µM (series often up to 57.7 µM), actives largely listed as inhibitors; 280,000 tested, 0.39% active; AID 1468, 2008; note: nearly all actives have a fitted effect of over 55% in size
# Target sequence (P10636 561-689 P618L limits assumed): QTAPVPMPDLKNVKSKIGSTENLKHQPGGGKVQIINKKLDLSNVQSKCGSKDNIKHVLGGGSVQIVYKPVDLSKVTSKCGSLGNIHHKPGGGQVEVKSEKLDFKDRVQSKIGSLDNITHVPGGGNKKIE
#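 Quantitative HTS format: compounds meet 15 uM recombinant K18 P301L tau and Alexa 594-tau tracer in 100 mM sodium acetate pH 7; 20 uM heparin triggers fibrillization at 37 C over 6 hr; FP gives the signal.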
# ALDH1A1 inh = qHTS Assay for Inhibitors of Aldehyde Dehydrogenase 1 (ALDH1A1) | Potency, µM (titrated, usually from 75.3 µM), usual class: inhibitors | AID 1030, 2008 | Aldehyde dehydrogenase 1A1 (Homo sapiens), P00352 | 220,000 tested, 7.3% active | Purified ALDH1A1, NADH fluorescence, propionaldehyde substrate; active = well fitted inhibition curve with a large enough effect, not every such curve was filed as active; inconclusive = small, poorly fitted or top-dose-only effect, or another doubt; inactive = no such curve, though single readings can be large or run the other way
# HPGD block = qHTS Assay for Inhibitors of HPGD (15-Hydroxyprostaglandin Dehydrogenase) | 15-hydroxyprostaglandin dehydrogenase [NAD(+)] (Homo sapiens), P15428 | purified HPGD, NADH fluorescence kinetic, PGE2 substrate | Potency, µM, most hits filed as inhibitors | 150,000 tested, 4.3% active | AID 894, 2007; active = well fitted inhibition curve with a large enough effect, not every such curve was filed as active; inconclusive = small, poorly fitted or top-dose-only effect, or another doubt; inactive = no such curve, though single readings can be large or run the other way
# Target sequence (P15428 whole entry, looked up): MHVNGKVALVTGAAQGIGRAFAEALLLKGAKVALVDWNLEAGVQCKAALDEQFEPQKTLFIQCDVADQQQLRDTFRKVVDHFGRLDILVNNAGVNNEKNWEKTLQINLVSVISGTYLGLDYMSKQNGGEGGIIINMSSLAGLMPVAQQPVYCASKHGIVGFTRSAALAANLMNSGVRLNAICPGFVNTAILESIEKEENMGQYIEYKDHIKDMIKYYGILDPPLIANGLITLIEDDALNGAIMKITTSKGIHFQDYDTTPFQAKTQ
#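 NADH formation kinetics: reaction with 30 uM PGE2 and 1 mM NAD+ (final), 20 nM enzyme, Tris-HCl pH 8 with Tween 20, after 15 min compound preincubation at room temperature. Fluorescence change, last versus first of five reads.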
# Tau ThT inhib = qHTS for Inhibitors of Tau Fibril Formation, Thioflavin T Binding. Potency, µM (top dose mostly 57.4 µM), actives largely listed as inhibitors. 270,000 tested, 2.1% active. recombinant tau K18 P301L (four-repeat tau fragment), heparin-induced fibrillization, ThT fluorescence; note: nearly all actives have a fitted effect of over 55% in size
#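 K18 P301L tau (15 uM + 0.24 uM Alexa 594-tagged), heparin 20 uM, NaOAc pH 7, 6 h 37 C; ThT 30 uM, 1 h RT, ex 450/em 510 nm.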
# Numbers stand for hits; 0 = inactive; ? = inconclusive; - = no result given; [ ] = remark or other dose. Unless noted, calls come from the whole dose curve; as a rule, active = well fitted curve in the direction sought with a large enough effect; inconclusive = small, poorly fitted or top-dose-only effect, or another doubt; inactive = no such curve, though single readings can be large; an effect the other way counts as inactive or inconclusive.
SMILES,Tau fluor cs,JMJD2E inh,Tau fibril FP,ALDH1A1 inh,HPGD block,Tau ThT inhib
CC(=O)Nc1ccc(-c2cc(-c3ccc(NC(C)=O)cc3)nc(-c3ccc(NC(C)=O)cc3)n2)cc1,0,?,?,?,?,0
COc1ccccc1/C=C/C(C)=O,0,?,0,0,0,0
COc1ccc2cc(-c3nc(Cl)c4c5c(sc4n3)CCCC5)c(=O)oc2c1,0,-,0,-,-,?
CC1(C)CC(NC(=O)C(Cl)(Cl)Cl)CC(C)(C)N1,0,0,0,0,0,0
NS(=O)(=O)c1cccc(NC(=O)CSc2nnc(C3CC3)n2Cc2ccccc2)c1,0,0,0,-,-,0
O=c1c2oc3nc4c(cc3c2ncn1CCCc1ccccc1)CCCC4,0,?,0,3.98µM,-,?
Cc1ccc(S(=O)(=O)Nc2cc(C(=O)O)ccc2N2CCCCC2)cc1,0,0,0,0,0,0
CCOc1ccc2nc(SCC(=O)N3CCCCCC3)c(C#N)cc2c1,0,?,0,?,0,0
COc1ccc(C(=O)NCCCc2nc3ccccc3n2Cc2ccccc2C)cc1OC,0,0,0,0,0,0
Cc1sc(NC(=O)CCCC(=O)O)c(C#N)c1C,0,0,0,0,0,0
CCCc1cc(=O)[nH]c(SCC(=O)CSc2nc(CCC)cc(=O)[nH]2)n1,0,0,?,14.1µM,0,15.8µM
COc1ccc(/C=C/c2nc(C#N)c(NCCc3ccc(OC)c(OC)c3)o2)cc1OC,?,-,0,-,-,?
COc1ccc(CNC(=O)C2=C(C)C(=O)OC23CCC(C)CC3)cc1 (stereo not given),0,0,0,5.6µM,0,0
Cc1cccc(N2CCN(S(=O)(=O)c3cc(C(=O)Nc4ccc(Oc5ccccc5)cc4)ccc3F)CC2)c1C,0,-,28.2µM,-,-,0
CCN(CC)C(=O)c1sc(NC(=O)c2cc(-c3ccc(C)s3)nc3ccccc23)c(C(=O)OC)c1C,0,?,0,?,?,0
CC(C)C1NC(=S)N(C2CCCCC2)C1=O (stereo not given),0,0,0,0,0,0
O=C(C1CCC(CNS(=O)(=O)c2cccc3nsnc23)CC1)N1CC=C(c2ccccc2)CC1 (stereo not given),0,0,0,17.8µM,15.8µM,0
CC(C)(CCl)C(=O)Nc1ccc(C(F)(F)F)cc1,0,0,0,0,-,0
C/C(N=NC(=[SH+])SCc1ccccc1)=C1\C=CC=CN1.[Cl][Cu],-,-,-,2.5µM,3.5µM,-
CCOC(=O)Cc1ccc(NC(=O)c2ccccc2Br)cc1,0,0,0,0,-,0
COc1ccccc1CNC(=O)C1CCN(C(=O)c2sccc2-n2cccc2)CC1,0,-,0,-,-,0
O=C1CC(SCc2nc3ccccc3[nH]2)C(=O)N1c1cccc(F)c1 (stereo not given),0,?,0,13µM,0,?
CCOc1ccc2c(c1)nc(SCC(=O)c1cccs1)n2C,0,0,0,?,0,0
CSc1nnc(-c2cc(Br)ccc2N=Cc2c(C)[nH]n(-c3ccccc3)c2=O)c(=O)[nH]1,0,0,0,18.9µM,-,0
OC[C@@H]1[C@@H](c2ccc(F)cc2)C(c2cccc(Cl)c2)=NN1c1ccccc1,40µM[quencher],-,0,?,?,?
SMILES,Tau fluor cs,JMJD2E inh,Tau fibril FP,ALDH1A1 inh,HPGD block,Tau ThT inhib
COc1cc(Cl)c(S(=O)(=O)NCCc2c(C)[nH]c3c(C)cccc23)cc1Cl,16µM[quencher],-,0,-,-,?
COC(=O)CSc1nnc(CNC(=O)c2cccs2)n1-c1cc(OC)ccc1OC,0,0,0,20µM,-,?
O=C(Oc1ccc(F)cc1C(=O)/C=C/c1cccs1)c1cccc([N+](=O)[O-])c1,?,0,0,0,0,14.1µM
CNC(=O)[C@H](Cc1c[nH]c2ccccc12)NC(=O)[C@@H](CC(=O)NO)CC(C)C,0,-,0,0,-,0
CC(C)[C@@H](OCc1ccccc1)[C@H](C)/C=N\O[C@@H](C)c1cn([C@H](CO)Cc2ccccc2)nn1,0[11.6 µM],-,0[11.6 µM],0[13.5 µM],-,0[11.5 µM]
Cn1c(C(=O)NCCc2c[nH]c3ccccc23)cc2sccc21,?,0,?,0,0,?
CN(C)c1ccc(N/C=C/C(=O)c2ccccc2)cc1,?,?,0,?,0,1.78µM
Cn1c(=O)n(C)c2cc(/C=N/N=C3/NC(=O)C(CC(=O)O)S3)ccc21 (stereo not given),0,?,0,0,-,0
Cc1ccc(OCCn2cc(/C=N/NC(=O)c3ccncc3)c3ccccc32)cc1,13µM[quencher],0,0,0,0,0
Cc1cccc(OCCn2c(=S)[nH]c3ccccc32)c1,0,0,0,1.26µM,2µM,0
S=c1nc(-c2ccccc2Br)[nH][nH]1,0,14.1µM,?,10µM,12.6µM,0
Cc1c(C(=O)Oc2ccc(Br)cc2)sc2ncn(Cc3ccccc3F)c(=O)c12,0,-,0,-,-,0
CN1CCN(/N=C/c2ccc(-c3ccc([N+](=O)[O-])cc3Cl)o2)CC1,?,0,0,0,-,11µM
Brc1ccccc1-c1nnc(CSc2nnnn2-c2ccccc2)o1,0,0,0,10µM,16µM,0
CC(=O)c1cccc(NC(=O)c2ccc3c(=O)n4c(nc3c2)CCCCC4)c1,0,0,0,5µM,-,0
O=C(NNC(=O)c1cccc2ccccc12)c1ccc2c(c1)OCO2,0,0,0,0,-,0
C=CCc1cc(/C=C2/NC(=O)N(CC)C2=O)cc(OCC)c1OCc1ccc(C(=O)O)cc1,0,?,0,3.16µM,0,0
Cc1cc(Nc2ccc(Cl)cc2)n(-c2ccccc2)n1,0,0,0,0,7.94µM,0
Cc1nc(N2CCCC2)ncc1C(=O)Nc1ccccc1,0,-,0,-,-,0
CC(C)(C)NS(=O)(=O)c1ccc(OCC(=O)Nc2ccc3c(c2)OCCO3)cc1,0,0,0,1.8µM,0,0
CCS(=O)(=O)NCc1ccc2[nH]c3c(c2c1)CCCC3,?,?,0,?,0,0
CN(NC(=S)Nc1ccc(OC(F)F)cc1)C(=S)Nc1ccc(OC(F)F)cc1,0,0,0,0,18µM,0
O=C(/C=C/c1ccnc2ccccc12)c1cccs1,0,0,0,28.2µM,-,?
CCOc1cc(/C=C2\SC(=S)N(C(C(=O)O)c3ccccc3)C2=O)ccc1O (stereo not given),0,0,0,31.6µM,-,?
Cc1cc(/C=C2\C(=N)N3N=C(C(C)C)SC3=NC2=O)c(C)n1Cc1ccccc1,0,0,0,-,-,?
SMILES,Tau fluor cs,JMJD2E inh,Tau fibril FP,ALDH1A1 inh,HPGD block,Tau ThT inhib
CSC1=C(C#N)C(c2ccccc2)C(C(C)=O)=C(C)N1 (stereo not given),0,0,0,0,-,0
COc1ccc(OC)c(NC(=O)c2cc(C3CC3)nc3c2c(C)nn3-c2ccc(C)cc2)c1,?,-,0,-,-,0
Nc1nc(CSc2nnnn2-c2ccccc2)nc(N2CCCc3ccccc32)n1,0,0,0,2.8µM,?,0
CN(Cc1ccc(OC(F)F)cc1)C(=O)c1ccc2nccnc2c1,0,0,0,0,0,0
COc1cc(/C=C2/SC(=NCc3ccccc3)N(Cc3ccccc3)C2=O)ccc1O,10µM[quencher],0,0,2.24µM,0,?
COc1ccc(/C=N/NC(=O)COc2cc(C)cc(C)c2)cc1COC(C)=O,0,0,0,0,0,0
CCOC(=O)c1c(NC(=O)CCl)sc(CN(C)C)c1-c1ccccc1,0,0,0,7.1µM,-,0
